Shown are actives, neighbours in structure and some others; about 4% of the full set was active somewhere.
MazF activator = activators of E. coli MazEF toxin-antitoxin RNase. FAM/BHQ RNA-DNA oligo cleavage fluorescence, 5 h. activation, % at 20 µM. 350,000 tested, 0.32% active; in the data active = activation above about 50%
Target sequence (P0AE70 whole entry, looked up): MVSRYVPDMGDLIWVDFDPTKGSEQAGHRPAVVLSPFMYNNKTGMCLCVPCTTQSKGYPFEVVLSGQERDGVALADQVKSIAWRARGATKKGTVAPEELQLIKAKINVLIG
CCHFV vOTU inh = blocks the CCHF virus ovarian tumor domain protease. inhibition, % at 11.5 µM. 370,000 tested, 0.55% active. CCHFV vOTU protease, Pep-AMC fluorescence; also: 0% = vehicle wells with enzyme and 100% = no enzyme wells
Mtb bLac sens = beta-lactam sensitization of Mtb H37Rv | M. tuberculosis H37Rv growth with meropenem, percent inhibition | inhibition, % at 25 µM | 330,000 tested, 0.27% active; call rule not given here;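 also: growth measured after seven days incubation then overnight dye step; 0% = bacteria only wells and 100% = bacteria with antibiotic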
GDH-TPI inh = counter-screen for M. tuberculosis FBA inhibitors: GDH-TPI coupled enzymes; 360,000 tested, 1.2% active; AID 588335; GDH-TPI coupled enzyme counterscreen, NADH absorbance; inhibition, % at 4.8 µM;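 also: 0% = DMSO wells and 100% = wells lacking the enzyme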
FBA Mtb inh = inhibits M. tuberculosis FBA enzyme | P9WQA3 | purified M. tuberculosis FBA, fluorescence read-out | inhibition, % at 1 µM | 360,000 tested, 2.3% active | AID 588726; in the data active = inhibition above about 27%;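 also: 0% = vehicle and 100% = reference inhibitor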
Target sequence (P9WQA3 whole entry, looked up): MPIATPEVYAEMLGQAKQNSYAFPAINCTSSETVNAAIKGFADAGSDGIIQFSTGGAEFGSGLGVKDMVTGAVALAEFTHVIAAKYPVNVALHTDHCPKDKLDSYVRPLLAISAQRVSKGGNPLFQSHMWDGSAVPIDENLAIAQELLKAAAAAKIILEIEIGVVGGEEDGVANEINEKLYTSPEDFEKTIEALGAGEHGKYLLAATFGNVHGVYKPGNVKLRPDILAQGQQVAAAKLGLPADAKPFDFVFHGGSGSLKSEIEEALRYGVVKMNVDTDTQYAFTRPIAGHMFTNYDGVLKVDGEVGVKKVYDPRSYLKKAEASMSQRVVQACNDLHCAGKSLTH
The depositor's hits bear a star. Rule as the data show it, unless noted: active = inhibition above about 30%; inactive = the rest.

Screening CC(COc1ccccc1)CN1CCC(C(O)(c2ccccc2)c2ccccc2)CC1 (centres undefined) returned CCHFV vOTU inh -4.
`O=S1(=O)c2ccc(Br)cc2OCCC2CCCCN21` (centres undefined) gave CCHFV vOTU inh -6.
For COc1ccc(NS(=O)(=O)c2ccc(C)cc2)c([N+](=O)[O-])c1 the results were MazF activator 7, CCHFV vOTU inh 12, Mtb bLac sens -1, GDH-TPI inh 2 and FBA Mtb inh 2.
Screening COC(=O)c1sc(NC(=S)NNC(=O)c2c(Br)c(C)nn2C)c(C(=O)OC)c1C returned MazF activator 1, CCHFV vOTU inh 6, Mtb bLac sens -6, GDH-TPI inh 53* and FBA Mtb inh -1.
For COC(=O)[C@]12C[C@H](CC(=O)NCCC(C)C)C(=O)N(CCC3=CCCCC3)C1=C[C@H](C(C)C)O[C@@H]2C1CC1 the results were CCHFV vOTU inh 28.
`O=C(Cn1nnc(-c2ccncc2)n1)Nc1ccc(Oc2ccccc2)cc1` gave CCHFV vOTU inh -9.
For O=C(NCc1cccnc1)/C(=C/c1ccc(-c2cccc(C(F)(F)F)c2)o1)NC(=O)c1ccccc1 the results were MazF activator 9, CCHFV vOTU inh 21, Mtb bLac sens 20, GDH-TPI inh 33* and FBA Mtb inh 2.
O=C1CCCCCCCN1Cc1ccccc1 was read as MazF activator 7, CCHFV vOTU inh -10, Mtb bLac sens -1, GDH-TPI inh -7 and FBA Mtb inh 0.
`COc1ccc(/C=C/C(=O)Nc2ccc3nc4n(c(=O)c3c2)CCCC4)cc1OC` gave MazF activator 0, CCHFV vOTU inh 3, Mtb bLac sens 1, GDH-TPI inh 36* and FBA Mtb inh 0.
Screening Cc1nc(-n2[nH]c3c(c2=O)CCCC3)[nH]c(=O)c1Cc1ccccc1 returned MazF activator 63*, CCHFV vOTU inh 7, Mtb bLac sens 94, GDH-TPI inh -5 and FBA Mtb inh 8.
CCN(C(=O)CSc1ccc2ccccc2n1)C1CCCCC1 was read as MazF activator 4, CCHFV vOTU inh -4, Mtb bLac sens 7, GDH-TPI inh 12 and FBA Mtb inh -5.
For Cc1cc[n+](-c2[nH]c(=O)sc2/C=N/NC([S-])=Nc2ccccc2)cc1C the results were MazF activator -1, CCHFV vOTU inh 17, Mtb bLac sens -4, GDH-TPI inh 52* and FBA Mtb inh -6.
CC[n+]1c(/C=C(\C)SC)sc2ccccc21 was read as MazF activator 15, CCHFV vOTU inh -8, Mtb bLac sens 4, GDH-TPI inh 13 and FBA Mtb inh 2.
Screening O=C(C=Cc1ccc2c(c1)OCO2)C1CC1 returned MazF activator 4, CCHFV vOTU inh -1, GDH-TPI inh 36* and FBA Mtb inh 1.
`COc1cc(/C=N/NC(=O)c2cccc(NC(=O)c3ccccc3)c2)ccc1O` gave MazF activator 10, CCHFV vOTU inh 22, Mtb bLac sens -1, GDH-TPI inh 37* and FBA Mtb inh -5.
`O=C(/C=C/c1ccccc1)Nc1ccc(NC(=O)c2cccs2)cc1` gave MazF activator 0, CCHFV vOTU inh 14, Mtb bLac sens -4, GDH-TPI inh 35* and FBA Mtb inh -3.
Clc1ccc2c(c1)C1OCCC1C(c1ccco1)N2 (centres undefined) was read as MazF activator 3, CCHFV vOTU inh -66, Mtb bLac sens -1, GDH-TPI inh 10 and FBA Mtb inh 69*.
Screening CCOc1cc(/C=N\NC(=O)c2c(C)nc3ccccn23)ccc1O returned MazF activator 3, CCHFV vOTU inh -2, Mtb bLac sens 3, GDH-TPI inh 48* and FBA Mtb inh -1.
CN1CCCCC(NC(=O)c2c(F)cccc2F)C1=O (centres undefined) was read as CCHFV vOTU inh -9.
`C/C(=N\NC(=S)Nc1ccccc1C)c1cc2ccccc2o1` gave MazF activator -2, CCHFV vOTU inh 4, Mtb bLac sens inconclusive, GDH-TPI inh 49* and FBA Mtb inh 2.
For Cc1ccccc1S(=O)(=O)c1c(C)cc(-c2ccccc2)[nH]c1=O the results were MazF activator -2, CCHFV vOTU inh -8, Mtb bLac sens -8, GDH-TPI inh 19 and FBA Mtb inh 76*.
`Cc1cc(C)cc(C(=O)OCCN(C)C2CN(Cc3cn(Cc4ccccc4F)nn3)S(=O)(=O)C2)c1` (centres undefined) gave CCHFV vOTU inh -1.
`O=C(COc1ccc(Br)cc1)N1CCCCCC1` gave MazF activator -14, CCHFV vOTU inh -1, Mtb bLac sens 4, GDH-TPI inh -1 and FBA Mtb inh -2.
CCCCNC(=O)c1cc2c(=O)n3cccc(C)c3nc2n(Cc2ccccc2)c1=N was read as MazF activator -22, CCHFV vOTU inh -81, Mtb bLac sens 76, GDH-TPI inh 1 and FBA Mtb inh 150*.
COc1ccc(/C=C(\NC(=O)c2ccc(OC)cc2)C(=O)Nc2ccccc2C(=O)O)cc1 was read as MazF activator 0, CCHFV vOTU inh 7, Mtb bLac sens 6, GDH-TPI inh 31* and FBA Mtb inh -5.
For CCOC(=O)C1=C(C)NC(SC)=NC1c1ccc(OC)cc1 (centres undefined) the results were MazF activator 5, CCHFV vOTU inh 4, Mtb bLac sens -1, GDH-TPI inh 6 and FBA Mtb inh -5.
For COCCCN1C(=O)C(CC(=O)NCCN2CCOCC2)CC(C(=O)N2CCCCCC2)=C1C (centres undefined) the results were CCHFV vOTU inh -5.
Cc1ccc(C(=O)N/C(=C\c2ccc(-c3cccc([N+](=O)[O-])c3)o2)C(=O)NCCCN(C)C)cc1 was read as MazF activator 39, CCHFV vOTU inh 4, Mtb bLac sens 1, GDH-TPI inh 59* and FBA Mtb inh -1.
Screening CN1C(=O)C[C@@](C#N)(C(=O)NCCc2ccccc2)[C@H]1c1ccccc1 returned CCHFV vOTU inh -4.
For COCCN(C(=O)CSc1nnc(-c2ccc(C)c(C)c2)o1)c1c(N)n(CC(C)C)c(=O)[nH]c1=O the results were MazF activator -4, CCHFV vOTU inh -8, Mtb bLac sens 0, GDH-TPI inh -3 and FBA Mtb inh -2.
`CS(=O)(=O)N1CCCC(C(=O)Nc2ccc(F)cc2F)C1` (centres undefined) gave MazF activator 1, CCHFV vOTU inh 2, Mtb bLac sens -2, GDH-TPI inh 7 and FBA Mtb inh -1.

Assay outcomes: PubChem BioAssay, several laboratories
